Source: PubChem BioAssay (National Center for Advancing Translational Sciences (NCATS))
RORgamma inh – ROR gamma (mouse) transcription inhibition. 5.4% of 310,000 active. Drosophila S2 Gal4-RORgamma UAS-luciferase reporter, 20 h. Potency, µM (series often up to 53.6 µM), usual class: inhibitors. P51450; further: nearly all actives have a fitted effect of over 60% in size
Target sequence (P51450 whole entry, looked up, the tested form may be a part): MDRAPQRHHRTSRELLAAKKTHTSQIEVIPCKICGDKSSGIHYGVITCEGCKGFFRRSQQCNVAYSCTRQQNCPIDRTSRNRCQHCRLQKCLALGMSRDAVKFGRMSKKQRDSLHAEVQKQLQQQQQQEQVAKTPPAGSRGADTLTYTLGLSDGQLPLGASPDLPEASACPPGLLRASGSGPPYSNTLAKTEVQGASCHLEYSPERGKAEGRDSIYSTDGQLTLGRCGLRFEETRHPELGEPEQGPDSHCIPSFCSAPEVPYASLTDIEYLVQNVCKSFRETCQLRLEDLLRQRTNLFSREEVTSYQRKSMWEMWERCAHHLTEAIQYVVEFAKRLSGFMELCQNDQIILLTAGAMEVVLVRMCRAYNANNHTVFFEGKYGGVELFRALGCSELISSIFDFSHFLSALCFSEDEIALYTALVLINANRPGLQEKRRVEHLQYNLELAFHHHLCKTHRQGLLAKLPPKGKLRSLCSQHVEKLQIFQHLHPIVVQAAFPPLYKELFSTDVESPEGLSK
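Stably transfected Drosophila Schneider cells are the test system, with ROR gamma fused to Gal4 and luciferase under UAS control; luminescence is read after 20 hr of 700 uM copper sulfate induction at ambient temperature.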
Mito fusion act – blocks mitochondrial division or promotes mitochondrial fusion; S. cerevisiae fusion-defective mutant growth rescue, CellTiterGlo 48 h; Potency, µM (titrated, usually from 46.1 µM), most hits filed as activators; 0.23% of 320,000 active; AID 485298; further: nearly all actives have a fitted effect of over 45% in size
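S. cerevisiae fusion-defective temperature-sensitive mutants (e.g. fzo1-1, mgm1-5) grown 48 h at 37C in YPEG (ethanol/glycerol non-fermentable) medium with 23 nl compound per well; growth rescue read as CellTiterGlo luminescence.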
a7 integrin act – integrin-mediated muscular dystrophy alleviation activation; alpha7betagal myoblasts, beta-gal FDG fluorescence, 48 h; Potency, µM (series often up to 38.3 µM), hits mostly activators; 0.064% of 350,000 active; AID 624291; further: nearly all actives have a fitted effect of over 60% in size
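Alpha7betagal+/- myoblasts (passage 13) were plated 16-24 hr, then exposed to compounds (1:260 dilution of DMSO stock) for 48 hours at 37C. After MPER lysis, β-galactosidase reporter activity was read as FDG fluorescence (ex 480/em 540) after 30 minutes.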
uPA surface inh – blocks generation of uPA at the cell surface; 0.31% of 330,000 active; Potency, µM (doses to about 38.3 µM), most hits filed as inhibitors; cell surface uPA generation assay, qHTS; active means well fitted inhibition curve with a large enough effect; inconclusive means small, poorly fitted or top-dose-only effect; inactive means no such curve, though single readings can be large or run the other way; tested in mouse RAW 264.7 cells; further: nearly all actives have a fitted effect of over 55% in size
Gal4-VP16 FLuc – Gal4-VP16 reporter inhibition counter-screen; Drosophila S2 Gal4-VP16 UAS-luciferase, luminescence, 20 h; Potency, µM (titrated, usually from 53.6 µM), hits mostly inhibitors; 3.5% of 310,000 active;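 further: Gal4-VP16 expression switched on by copper sulfate through the metallothionein promoter; nearly all actives have a fitted effect of over 50% in size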
BCR signal inh – chronic active BCR signaling inhibition. ABC-DLBCL IkBa-CBG/CBR reporter, luminescence ratio, 4 h. 0.05% of 340,000 active. Potency, µM (highest dose often 46.1 µM), most hits filed as inhibitors; active means well fitted inhibition curve with a large enough effect in the signal ratio, with a control signal flat, not every such curve was filed as active; inconclusive means small, poorly fitted or top-dose-only effect, or effect the other way, or a change in a side signal; the % refers to the signal ratio
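Concentration-response series (up to 46 uM) were applied to TMD8 dual-reporter cells for 4 h at 37C with doxycycline. Green/red ratio, after filter-overlap correction, defined %Activity; red signal alone was normalised to basal cells and zero luminescence.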
Numbers stand for hits; - = inactive; ? = inconclusive; . = no result given; [ ] = another dose, or the depositor's remark. Compounds with a hit are over-represented: about 5.5% of the library has one in this group of screens. Unless noted, the call rests on the fitted dose curve; in most records, active means well fitted curve in the direction sought with a large enough effect; inconclusive means small, poorly fitted or top-dose-only effect, or another doubt; inactive means no such curve, though single readings can be large; an effect the other way counts as inactive or inconclusive.

SMILES	RORgamma inh	Mito fusion act	a7 integrin act	uPA surface inh	Gal4-VP16 FLuc	BCR signal inh
Cc1cccc(NNC(N)=S)c1C	10µM	-	-	-	?	-
Cc1ccsc1/C=N/n1c(-c2cccnc2)n[nH]c1=S	11µM	-	-	.	-	-
c1ccc(C2=NNC(=NC3CC3)SC2)cc1	14.1µM	-	-	-	12.6µM	?
COc1ccc(Cn2c(=S)[nH]c3cc(C(=O)N4CCN(c5ccccc5)CC4)ccc3c2=O)cc1	?	-	?	-	-	-
Cc1cc(C)cc(NC(=S)NC2CC3CCCC(C2)N3C2CC2)c1 (stereo not given)	?	-	-	-	?	-
CC1(C)Cc2c(c(N3CCOCC3)nc3sc4c(NN)ncnc4c23)CS1	7.9µM	-	-	-	7.1µM	?
Cc1ccc(N=CNc2ccc(C)cc2C)c(C)c1	-	-	-	-	-	-
CCCCSc1nc(C)cc(SCC(=O)N/N=C/c2cccc(OC)c2O)n1	0.28µM	-	-	-	1µM	?
O=C(Nc1ccccc1)c1ccc(Nc2c([N+](=O)[O-])cc([N+](=O)[O-])c3ccccc23)cc1	-	-	-	-	-	?
C=CCn1c(C)nnc1SCC(=O)Nc1oc(C)c2c(C)n[nH]c(=O)c12	.	-	-	-	.	-
Cc1cc(Br)ccc1SCC(=O)OCC(O)=C(C#N)c1nc2ccccc2[nH]1	.	.	-	-	.	.
O=C(Nc1cc(Cl)cc(Cl)c1)C1CCC(=O)N1Cc1ccccc1Cl (stereo not given)	?	-	-	-	16µM	?
COCCNC(=S)N/N=C/c1ccc2c(c1)OCCO2	10µM	-	-	-	?	-
Cc1cccc(NC(=O)c2nc[nH]c2C(=O)N[C@@H](C)c2ccccc2)c1	.	-	-	-	.	?
S=C1NCN(Cc2cccnc2)CN1c1cccc(Cl)c1	-	-	-	-	-	-
Oc1ccccc1/C=N/Nc1ncc(Br)cn1	-[10 µM]	-	-	-	?	-
S=c1[nH]ccn1-c1c(Cl)cccc1Cl	-	-	-	-	-	-
c1ccc(-c2cc(-c3ccncc3)nc3ccc4ccccc4c23)cc1	8.91µM	-	-	-	?	-
CC(=O)Nc1ccc(OC(=O)c2ccccc2OC(C)=O)cc1	-	.	.	.	?	.
COc1ccc(CC(=O)n2[nH]c(=O)cc(C)c2=O)cc1OC	11µM	-	-	-	?	?
CCCc1cc(=O)[nH]c2nnc(SCC)n12	.	.	.	.	.	-
COC(C[C@@H](O)C[C@@H](O)[C@@H](C)OCc1ccccc1)OC	.	.	-	-	.	.
Cc1cccc(N2CN(Cc3ccco3)CNC2=S)c1	11µM	-	-	-	?	-
CCOc1ccc(OCCC(=O)OCC(=O)N(CC)c2c(N)n(Cc3ccccc3)c(=O)[nH]c2=O)cc1	.	.	-	-	.	.
O=C(Nc1ccc(-c2csc(Nc3ccccc3)n2)cc1)c1ccccc1	-	-	-	?	-	-
SMILES	RORgamma inh	Mito fusion act	a7 integrin act	uPA surface inh	Gal4-VP16 FLuc	BCR signal inh
CCCOc1ccc(C(=O)NNC(=S)NC(=O)c2cccs2)cc1	8.9µM	-	-	-	7.9µM	?
O=C(NCc1ccco1)c1ccc(Cn2cc([N+](=O)[O-])cn2)o1	-	-	-	.	-	?
Cc1ccc(SCC(c2ccccc2)N2CCN(CC(C)C)CCC2=O)cc1 (stereo not given)	-	.	.	.	-	.
Cc1ccccc1C(=O)NNC(=S)NC(=O)c1cccs1	7.94µM	-	-	-	12.6µM	?
O=C(Cc1ccc(Cl)cc1Cl)Nc1ccncc1	?	-	-	-	5.62µM	-
Cc1ccc2c(c1)Oc1ccc(NC(=O)CCCl)cc1C(=O)N2	-	-	-	8.9µM	-	?
Cc1ccc(C(C[N+](=O)[O-])c2c(N)n(C)c(=O)n(C)c2=O)cc1 (stereo not given)	13µM	-	?	10µM	?	?
Cc1cc(NC(=O)c2ccc3c(c2)OCO3)no1	?	-	-	-	?	-
NCCCNCCCCNCCCNC(=O)CCc1ccc(O)cc1	-[10 µM]	.	.	.	-[10 µM]	.
CCCCOc1ccc(C(=O)Nc2cccc(C)n2)cc1	?	-	-	-	?	?
CC(C)NC(=S)NC(c1ccccc1)(c1ccccc1)c1ccccc1	?	-	-	?	3.2µM	-
Nn1c(SCC(=O)NCCc2ccc(F)cc2)nnc1C1CCCCC1	.	-	-	-	.	-
CCOc1ccc(NC(c2ccccc2)P(=O)(OC)OC)cc1 (stereo not given)	-	-	-	-	-	-
CCN(CC)CCNc1nc(-n2nc(C)cc2C)nc2sc3c(c12)CC(C)(C)OC3	2.2µM	-	-	-	?	-
O=C(O)c1ccc(N/N=C/c2cn(Cc3ccccc3F)c3ccccc23)cc1	-	-	-	-	-	?
CC(C)(C)c1cc[n+](C2=C([O-])c3ccccc3C(=O)/C2=N\S(=O)(=O)c2cccs2)cc1	11µM	-	-	-	8.9µM	?
Cc1ccc(C(C)(C)C)cc1	-	.	.	.	-	.
COc1ccccc1NC(=O)c1nnn(CC(=O)Nc2cccc(SC)c2)c1N	6.31µM	-	-	.	?	?
COc1ccccc1C(=O)Nc1nnc(-c2ccc(F)cc2)o1	7.94µM	-	-	-	11.2µM	?
CCOC(=O)c1c(NC(=S)NC(=O)c2cnn(CC)c2)sc2c1CCC(C)C2 (stereo not given)	11µM	-	-	-	-	-
CCN(C/C=C/C#CC(C)(C)C)Cc1cccc(OCc2cc(-c3ccsc3)cs2)c1	-	.	.	.	-	.
CCn1cc(C(=O)O)c(=O)c2cnc(N3CCN(C(=S)NC(=O)c4ccc(Cl)cc4)CC3)nc21	1µM	-	-	-	-	-
COC(=O)c1ccccc1NC(=S)NC(=O)COc1ccccc1	5.62µM	-	-	-	11.2µM	-
COc1ccccc1N1CCN(Cc2cc3c(cc2Br)OCCO3)CC1	-	-	-	-	-	-
O=C(COc1ccc2ccccc2c1Br)NC(=S)Nc1cccc(CO)c1	7.9µM	-	-	-	10µM	?
SMILES	RORgamma inh	Mito fusion act	a7 integrin act	uPA surface inh	Gal4-VP16 FLuc	BCR signal inh
CCO[C@@H]1OC(C(=O)NCc2ccccc2)=C[C@H](C2CCCCC2)[C@H]1CCCO	-	-	-	-	-	-
O=C1CC(c2ccc3c(c2)OCCO3)Oc2ccccc21 (stereo not given)	-	-	-	-	-	?
COCCN(Cc1nc(C(c2ccccc2)c2ccccc2)no1)C(C)C	-	-	-	-	-	-
COc1ccc(NC(=O)CCS(=O)(=O)c2cc3c4c(c2)CCN4C(=O)CC3)c(OC)c1	.	.	.	.	.	-
CNC(=O)c1ccc(C)c(NC(=O)C2=C(C)OCCS2)c1	-	-	-	-	-	-
CC1S/C(=N/N=C2CCC(C(C)(C)C)CC2)NC1=O (stereo not given)	2.5µM	-	-	-	5µM	?
